LASV entry inh – Lassa virus entry inhibition; Lassa virus pseudotype entry inhibition, cell reporter; Potency, µM (titrated, usually from 37.9 µM), inactives show at the highest dose activity change, negative = inhibition, most hits filed as inhibitors; hit rate 1.2% among 300,000; AID 540256; calls by dose curve; tested in HEK293 cells; note: potency is the fitted concentration of half-maximal effect; % is set by controls: 0 for no effect and ±100 for the full control effect; nearly all actives have a fitted effect of over 50% in size
HCV inh – inhibitors of hepatitis C virus infection. Huh7.5.1 HCVcc-Cre infection, luciferase reporter, 44 h. Potency, µM (titrated, usually from 41.8 µM), without a hit: top-dose activity change, negative = inhibition, actives largely listed as inhibitors. hit rate 3.4% among 340,000. AID 651820; active = well fitted inhibition curve with a large enough effect; inconclusive = small, poorly fitted or top-dose-only effect, or another doubt; inactive = no such curve, though single readings can be large or run the other way; note: potency is the fitted concentration of half-maximal effect; % is set by controls: 0 for no effect and ±100 for the full control effect
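HCVcc-Cre virus at an moi near 0.5 was added right after compound to cells cultured 4 h from seeding (1,000 cells/well). Luciferase activity was determined 44 h later, 15 min after substrate addition at RT.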
Shiga inhibitor – inhibitors of Shiga toxin in Vero cells | Vero cells, Shiga toxin protein synthesis inhibition reporter | inhibition, % at 38.7 µM | hit rate 9.2% among 290,000 | AID 2315; in the data active = inhibition mostly above about 28%, no sharp cut-off; inactive = mostly below about 43%; note: 0% is about no effect
FMDV antiviral – antivirals against foot and mouth disease virus. FMDV antiviral cell-based qHTS. Potency, µM (titrated, usually from 57.9 µM), without a hit: top-dose activity change, negative = inhibition, usual class: inhibitors. hit rate 1.2% among 410,000; calls by dose curve; tested in HEK293T cells; note: read-out not given here; potency is the fitted concentration of half-maximal effect; % is set by controls: 0 for no effect and ±100 for the full control effect; nearly all actives have a fitted effect of over 45% in size
MARV entry inh – Marburg virus entry inhibition; Marburg virus pseudotyped entry inhibition, cell reporter; Potency, µM (series often up to 37.8 µM), inactives show at the highest dose activity change, negative = inhibition, usual class: inhibitors; hit rate 1.8% among 300,000; AID 540276; calls by dose curve; tested in HEK293 cells; note: potency is the fitted concentration of half-maximal effect; % is set by controls: 0 for no effect and ±100 for the full control effect
CHX counter – counter-screen for Shiga toxin inhibitors: cycloheximide protein synthesis inhibition; cell reporter, cycloheximide protein synthesis inhibition counterscreen; max response, %; hit rate 12% among 300,000; AID 2314; in the data active = max response mostly above about 13%, no sharp cut-off; inactive = mostly below about 14%; note: read at 38.3 µM for the half of the compounds with a filed dose; 0% is about no effect
An asterisk follows results filed as active; [ ] = remark or other dose. This is a sample that favours compounds with a hit; in the whole collection about 13% have one here.

How did C/C=C/C(=O)OCC(=O)Nc1ccc(C)c(S(=O)(=O)N(C)C)c1 do in these assays?
LASV entry inh: inconclusive; HCV inh: -13%; Shiga inhibitor: 12; FMDV antiviral: 30%; MARV entry inh: inconclusive; CHX counter: 8

How did c1cnc(SCCOc2cccc3ccccc23)nc1 do in these assays?
LASV entry inh: -5%; HCV inh: inconclusive; Shiga inhibitor: 79*; FMDV antiviral: 40%; MARV entry inh: inconclusive; CHX counter: 52*

Results for Cc1cc(NC(=O)/C=C/c2ccccc2)no1 ?
LASV entry inh: 18%; HCV inh: -7%; Shiga inhibitor: 63*; MARV entry inh: -10%; CHX counter: 41*

Results for Cc1nc(SCC(=O)N2CC(=O)Nc3ccccc32)nc(C)c1C ?
LASV entry inh: -14%[46.1 µM]; HCV inh: 9%; Shiga inhibitor: -2; FMDV antiviral: -7%; MARV entry inh: -18%[46.1 µM]; CHX counter: -2

How did Cc1ccccc1Cn1cnc2c(oc3ccccc32)c1=O do in these assays?
LASV entry inh: -4%; HCV inh: -5%; Shiga inhibitor: 41; FMDV antiviral: 45%; MARV entry inh: 7%[46.1 µM]; CHX counter: 14

What do the screens show for `COc1ccc([N+](=O)[O-])cc1NCc1cccnc1`?
LASV entry inh: inconclusive; HCV inh: 7.9µM*; Shiga inhibitor: 1; FMDV antiviral: 4%; MARV entry inh: inconclusive; CHX counter: 7

Results for COc1ccc(OC)c2c1sc(=NC(=O)c1ccco1)n2C ?
HCV inh: 7.9µM*; Shiga inhibitor: -8; FMDV antiviral: -23%; CHX counter: -2

How did Cc1cccc(OCC(=O)Nc2ccc3nc(C)sc3c2)c1 do in these assays?
HCV inh: -21%; Shiga inhibitor: 63*; FMDV antiviral: 22%; CHX counter: 10

What do the screens show for `CCOc1ccc(Oc2ccc(Cl)cc2N)cc1`?
HCV inh: inconclusive; Shiga inhibitor: 29*; FMDV antiviral: 15%; CHX counter: 24*

Results for NC(=S)N/N=C/c1ccc(-c2ccc(Cl)c(Cl)c2)o1 ?
LASV entry inh: -7%; HCV inh: inconclusive; Shiga inhibitor: 33; FMDV antiviral: -17%; MARV entry inh: -6%; CHX counter: 20*

Results for O=C(NC(=S)NCc1ccccc1)c1ccc2c(c1)OCO2 ?
LASV entry inh: 3%; HCV inh: 9%; Shiga inhibitor: -52; FMDV antiviral: 50%; MARV entry inh: -1%; CHX counter: 19*

How did CCc1noc(C)c1C(=O)Nc1nc(-c2ccc(NC(C)=O)cc2)cs1 do in these assays?
LASV entry inh: inconclusive; HCV inh: 10µM*; FMDV antiviral: 22µM*; MARV entry inh: inconclusive

Results for CCCNC(=O)CCc1cc(C(C)(C)C)c(O)c(C(C)(C)C)c1 ?
HCV inh: inconclusive; Shiga inhibitor: -10; FMDV antiviral: -14%; CHX counter: 1

Results for CCn1nnc(NC(=O)Cc2ccc(Cl)cc2)n1 ?
LASV entry inh: inconclusive; HCV inh: -9%; Shiga inhibitor: 27; FMDV antiviral: -8%; MARV entry inh: -2%; CHX counter: 8

What do the screens show for `Cc1ccc(NC2CCCN(C(=O)c3c(C)noc3C)C2)cc1C` (stereo not drawn)?
LASV entry inh: 2%; HCV inh: 9%; Shiga inhibitor: -36; FMDV antiviral: -12%; MARV entry inh: 27%; CHX counter: 12

How did Cc1ccccc1/C=C/c1nc2ccccc2c(=O)[nH]1 do in these assays?
LASV entry inh: inconclusive; HCV inh: -24%; Shiga inhibitor: 84*; FMDV antiviral: 3%; MARV entry inh: inconclusive; CHX counter: 45*

What do the screens show for `O=C(c1ccccc1)N1N=C(c2ccco2)CC1c1cccs1` (stereo not drawn)?
LASV entry inh: inconclusive; HCV inh: 2%; Shiga inhibitor: -7; FMDV antiviral: 1%; MARV entry inh: -11%[46.1 µM]; CHX counter: -2

Results for NC(=O)COc1ccc2cc(-c3ccccc3)c(=O)oc2c1 ?
HCV inh: 28%; Shiga inhibitor: 62*; FMDV antiviral: 60%; CHX counter: 32*

Compound activity deposited in PubChem by National Center for Advancing Translational Sciences (NCATS).
